Test results: PubChem BioAssay (NCI)
The panel holds about 83,000 compounds, 20% with a hit somewhere; the sample as a whole holds those more often.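 The test compound was applied at a single concentration to cells in 96-well plates for 48 hours, and percent growth was recorded.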 A number with no mark means an inactive call. Activity calls are given as the source filed them. The calls were made as follows: active = growth percent below 10; inactive = the rest.

Each molecule was assayed on PC-3 prostate (assay: NCI-60 one-dose screen, 48 h (100 = growth as untreated, 0 = no growth, -100 = all killed)). Conditions: 10 µM unless noted.

Row | SMILES | growth
1 | O=C(CSc1nc2ccc([N+](=O)[O-])cc2[nH]1)Nc1ccc(F)c(Cl)c1 | 8.99% (active)
2 | Cc1cc(C)c(O)c(CNCCCCCCNCc2cc(C)cc(C)c2O)c1 | 34.7%
3 | CS(=O)(=O)c1cccnn1 | 95.6%
4 | Cc1ccc(S(=O)(=O)Nc2ccccc2)cc1N | 89.5%
5 | Nc1cc(C(=O)O)[nH]c(=S)n1 | 99.8%
6 | COc1ccc(-c2nc3ccccn3c2/C=C/C(=O)c2cc(OC)c(OC)c(OC)c2)cc1OC | 26.1%
7 | O=C(Nc1cccc2cccnc12)c1cc(C(=O)c2ccc(Cl)cc2)n2ccc(-c3ccncc3)cc12 | 95.3%
8 | Cc1cccc(C[C@H](NC(=O)Nc2ccc(C)cc2F)C(=O)N[C@@H]2C(=O)N3C[C@H](O)C[C@H]3C(=O)N3CCN(C)C[C@H]3C(=O)N[C@@H](C)C(=O)N3C[C@H](C)C[C@H]3C(=O)O[C@H]2C)c1 | 22.6%
9 | O=C1COCCN1c1ccc(NCc2cn(Cc3cccc4ccccc34)c3ccccc23)cc1 | 79.4%
10 | COc1ncnc2c(-c3ccccc3)cn(COCc3ccccc3)c12 | 25.2%
11 | O=C1CN(Cc2ccc(C(=O)NO)cc2)C(=O)[C@@H](Cc2ccccc2)N1 | 97.9%
12 | CC(C)C1=NOC(=O)C1=Cc1cn(-c2ccco2)nc1-c1ccccc1 | 78%
13 | c1ccc(-c2nnc(-c3c[nH]c4ncccc34)s2)cc1 | 81.6%
14 | COCCCNc1nc(NC(=O)c2cc(Br)cc(C(F)(F)F)c2)cc(-c2cccnc2)n1 | 70.6%
15 | CCn1cc(-c2cc(-c3ccc(Cl)cc3)nc(N)n2)c(-c2ccc(Br)cc2)n1 | 47%
16 | CCOC(CNC(=O)c1cccc([N+](=O)[O-])c1)OCC | 102%
17 | Cc1cccc([N+](=O)[O-])c1I | 85.5%
18 | CCOc1cc(NC(=O)c2ccccc2)c(OCC)cc1N | 104%
19 | CN(C)CCOc1ccc(/C(=C(/CCCl)c2ccccc2)c2ccccc2)cc1 | 18.7%

Row | SMILES | growth
20 | Nc1nc(N)c2c(n1)NC(c1ccc(F)cc1)C1CCc3ccccc3C1=N2 (stereo not drawn) | 45%
21 | CNC(=O)c1cc(Oc2ccc3nc(NC(=O)c4ccc5ncccc5c4)sc3c2)ccn1 | 93.2%
22 | CC1(C)CC[C@]23CC[C@]4(C)[C@H](CC[C@@H]5[C@@]6(C)C/C(=C/c7ccncc7)C(=O)C(C)(C)[C@@H]6CC[C@]54C)[C@H]2[C@H]1OC3=O | 50.5% [100 µM]
23 | CC1=CC[C@@H]2C(C)(C)C(=O)CC[C@@]2(C)[C@@H]1COc1ccc2ccc(=O)oc2c1 | 58.4%
24 | COc1ccc(/C=C/C=C\C(=O)c2ccc(-n3ccnc3)cc2)cc1 | 88.8%
25 | CCc1cccc(Cl)c1 | 88.2%
26 | Cc1ccc(S(=O)(=O)n2cc(C(=O)C(=O)N3CCCCC3)c3ccccc32)cc1 | 52.1%
27 | Cn1cc(-c2noc(-c3cn(C)c4ncc(F)cc34)n2)c2cc(Cl)ccc21 | 79.4%
28 | O=C(Nc1cccc2ccccc12)c1cc2ccccc2cc1O | 2.08% (active)
29 | C#C[C@]1(O)CC[C@H]2[C@@H]3CC=C4c5nc(Nc6ncccn6)sc5CC[C@]4(C)[C@H]3CC[C@@]21C | 32.1%
30 | CC(=O)OC[C@]12CC[C@@H](C(=O)CBr)[C@@H]1[C@H]1CC[C@@H]3[C@@]4(C)CCCNC(C)(C)[C@@H]4CC[C@@]3(C)[C@]1(C)CC2 | -76.6% [100 µM] (active)
31 | O=S(=O)(c1ccc(N/N=C\c2ccccc2Cl)cc1)c1ccc(N/N=C/c2ccccc2Cl)cc1 | 54.7%
32 | Nc1nc(Cl)c2ncn(Cc3cc4c(cc3I)OCO4)c2n1 | 39.1%
33 | Cc1ccc2c(c1)/C(=N\N=C/c1cn(C(C)C)c3ccccc13)C(=O)N2 | 34.7%
34 | O=C1CC(c2ccccc2)Cc2nc3ccc(Cl)cc3cc21 (stereo not drawn) | 27.7%
35 | C=C(C)[C@@H]1CC[C@]2(C(N)=O)CC[C@]3(C)[C@H](CC[C@@H]4[C@@]5(C)CC[C@H](O)C(C)(C)[C@@H]5CC[C@]43C)[C@@H]12 | -24.5% [100 µM] (active)
36 | COc1ccc(-c2cc(-c3ccc(Cl)cc3)nc(SCCCCCCC(=O)NO)n2)cc1 | 49.2%
37 | Cc1cc[n+](CCCCCCCCCC[n+]2ccc(C)cc2)cc1 | 87.6%
38 | CCCSc1nc(N)nc2nc[nH]c12 | 99.4%
